# “And” between values parts separate entries of the source, which are not always exact repeats. Identical values can stand only once. In all, about 37,000 compounds went through this assay and about 290 (0.78%) were called active. About 10% were inconclusive and are not listed.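 Rule for the calls: active = mean inhibition of at least 10% in the main channel, exceeding the control channel by a set limit; inconclusive = inhibition of 10% or more but channel gap under a set limit; inactive = mean inhibition below 10%.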 What follows is part of a selection rich in actives, with near analogues and random picks from the rest.
# Assay: inhibitors of DUX4-driven ZSCAN4 reporter expression, primary screen, 293T cells, Gaussia and Italica luciferase (AID 1224904);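 for activity change, negative = inhibition: 0% = median of neutral control wells and -100% = median of positive control wells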
# Details: 293T-iDUX4 ZSCAN4-Gaussia luciferase reporter, 24 h, stronger effect = lower value, concentration not given here; for Gaussia minus Italica difference: measured here: selective DUX4 reporter inhibition
# [1] = measured here: Italica tet-on control reporter
Structure (SMILES),"activity change, negative = inhibition","activity change, negative = inhibition [1]",Gaussia minus Italica difference
CN(C)C(=O)c1cccc(-c2ccc3c(c2)[C@H]2[C@H](CCN2C(=O)c2cccnc2)[C@H](CO)N3)c1,-0.714% (inactive),0.0796%,-0.793%
CCC(=O)N1C[C@@H](C)[C@H](OC)CN(C)C(=O)c2cc(NC(=O)c3cc(C)on3)ccc2OC[C@@H]1C,-1.43% (inactive),2.42%,-3.85%
C[C@H](CO)N1C[C@H](C)[C@@H](CN(C)Cc2ccncc2)OCCCC[C@H](C)Oc2ccc(NS(=O)(=O)c3ccc(Cl)cc3)cc2C1=O,1.79% (inactive),8.83%,-7.04%
CN1C(=O)c2cc(NC(=O)Nc3ccccc3F)ccc2OC[C@H]2O[C@@H](CC(=O)Nc3cccc(Cl)c3)CC[C@@H]21,2.01% (inactive),1.81%,0.199%
CCS(=O)(=O)N1[C@H](CO)[C@@H](c2ccc(C#CC(C)C)cc2)[C@@H]1C#N,-1.24% (inactive),-0.906%,-0.33%
CCNC[C@@H]1[C@@H](c2ccccc2)[C@@H](CO)N1C(=O)Cc1ccccn1,-0.0686% (inactive),0.573%,-0.642%
O=C(Nc1ccccc1F)N1C[C@H]2[C@@H](c3ccccc31)[C@H](CO)N2C(=O)c1ccccn1,-3.65% (inactive),-2.86%,-0.784%
CCS(=O)(=O)N1Cc2cc(C(=O)N(C)C)nc(-c3cccc(-c4ccc(C#N)cc4)c3)c2[C@H]1CCO,0.897% (inactive),2.65%,-1.75%
O=C(Nc1cccc(F)c1)N1CCCCN2[C@H](CO)[C@H](c3ccc(C#CC4CC4)cc3)[C@@H]2C1,-32.4% (active),5.1%,-37.5%
Cc1ccccc1-c1ccc(C2[C@@H]3CN(C(=O)C4CCCCC4)C[C@H]2N3)cc1 (some centres undefined),-6.47% (inactive),-0.357%,-6.12%
CCCN1C[C@@H](C)[C@H](OC)CN(C)C(=O)c2ccc(NC(=O)C3CCOCC3)cc2OC[C@@H]1C,2.85% (inactive),6.21%,-3.36%
COc1ccccc1CN1[C@@H]2CNC[C@H]1C2c1ccc(-c2cccc(C#N)c2)cc1 (some centres undefined),2.24% (inactive) and -7% (inactive),7.91% and -13.5%,-5.67% and 6.5%
CCCC#Cc1ccc([C@H]2[C@@H](CO)N3CCCCN(C(=O)c4ccc5c(c4)OCO5)C[C@@H]23)cc1,-4.6% (inactive),3.84%,-8.43%
COc1ccc(NC(=O)N2C[C@H](O)COC[C@@H]3O[C@@H](CC(=O)NCc4ccccc4OC)CC[C@H]32)cc1,2.52% (inactive),3.01%,-0.496%
COc1ccc2c3c([nH]c2c1)[C@@H](CO)N(Cc1cc(F)ccc1F)CC31CN(C(=O)C2CCC2)C1,-77.2% (active),-43.6%,-33.6%
C/C=C/c1ccc(C2[C@H]3CNC[C@@H]2N3C(=O)Nc2cc(F)ccc2F)cc1 (some centres undefined),15.1% (inactive) and 2.98% (inactive),3.89% and 2.36%,11.2% and 0.626%
CN1c2ccc(Br)cc2[C@@H]2[C@@H](CCN2C(=O)Cc2ccccc2)[C@@H]1CO,6.02% (inactive),3.73%,2.29%
COc1ccc2c3c(n(C)c2c1)[C@@H](CO)N(C(=O)C1CC1)CC31CN(C(=O)C2CCOCC2)C1,9.17% (inactive),2.05%,7.12%
CCCNC(=O)N1C[C@@H](O)COC[C@H]2O[C@H](CC(=O)N3CCC(Cc4ccccc4)CC3)CC[C@@H]21,-2.96% (inactive),-2.25%,-0.719%
CO[C@H]1CN(C)C(=O)c2ccc(NC(=O)c3cccc(F)c3)cc2OC[C@@H](C)N(C(C)=O)C[C@@H]1C,1.79% (inactive),2.12%,-0.333%
CS(=O)(=O)N1C[C@@H](O)COC[C@@H]2O[C@H](CC(=O)NC3Cc4ccccc4C3)CC[C@H]21,6.74% (inactive),-3.08%,9.82%
C[C@H](NC(=O)C[C@@H]1CC[C@@H]2[C@H](COC[C@@H](O)CN2Cc2cc(F)ccc2F)O1)c1ccccc1,0.118% (inactive),1.93%,-1.81%

Structure (SMILES),"activity change, negative = inhibition","activity change, negative = inhibition [1]",Gaussia minus Italica difference
N#C[C@@H]1[C@@H](c2ccc(C#Cc3cccc(F)c3)cc2)[C@H](CO)N1C(=O)C1CCOCC1,1.6% (inactive),1.95%,-0.348%
CS(=O)(=O)N1CCCCN2[C@H](CO)[C@H](c3ccc(-c4cccc(C#N)c4)cc3)[C@H]2C1,1.86% (inactive),-1.58%,3.44%
O=C(C[C@@H]1CC[C@H]2[C@@H](COC[C@@H](O)CN2Cc2nccs2)O1)NCc1ccc(-c2ccccc2)cc1,-5.3% (inactive),-11.9%,6.63%
COc1ccccc1CN1CC[C@@H]2[C@@H](CO)Nc3ccc(C#Cc4ccccc4)cc3[C@@H]21,-0.512% (inactive),16%,-16.5%
O=C(C[C@@H]1CC[C@@H](NC(=O)Nc2ccc(F)cc2)[C@@H](CO)O1)NCCN1CCCC1,3.27% (inactive),-1.07%,4.34%
COc1ccc2c3c([nH]c2c1)[C@H](CO)N(C(=O)C1CCOCC1)CC31CN(S(C)(=O)=O)C1,-4.43% (inactive),1.27%,-5.7%
CCN(C[C@@H]1[C@@H](c2ccccc2)[C@H](CO)N1C(C)=O)C(=O)NC(C)C,-4.96% (inactive),-1.07%,-3.89%
N#C[C@@H]1[C@@H](c2ccc(-c3ccccc3F)cc2)[C@@H](CO)N1C(=O)C1CC1,-3.2% (inactive),-0.917%,-2.29%
COc1ccccc1NC(=O)N[C@H]1C=C[C@H](CC(=O)N[C@@H](C)c2ccccc2)O[C@H]1CO,-2% (inactive),-1.1%,-0.906%
O=C(Cc1ccccc1)N1C[C@H]2[C@@H](c3ccccc31)[C@H](CO)N2C(=O)C1CCOCC1,-0.397% (inactive),-3.56%,3.16%
COc1ccc2c3c([nH]c2c1)[C@@H](CO)N(C(=O)NC(C)C)CC31CN(C(=O)C2CCCC2)C1,6.7% (inactive),0.3%,6.4%
Cc1ccccc1S(=O)(=O)N(C)C[C@@H]1OCc2ccccc2-c2c(n(C)c3ccccc23)C(=O)N([C@H](C)CO)C[C@H]1C,-34% (active),-6.75%,-27.3%
CCC(=O)N(C)C[C@H]1[C@H](c2ccc(-c3ccccc3F)cc2)[C@@H](CO)N1C(C)=O,3.08% (inactive),7.42%,-4.34%
CC(C)NC(=O)N1[C@H](CO)[C@H](c2ccccc2)C12CN(C(=O)Cc1cccnc1)C2,1.09% (inactive),5.85%,-4.76%
C[C@@H]1CN([C@H](C)CO)C(=O)c2c(c3ccccc3n2C)-c2ccccc2CO[C@@H]1CN(C)Cc1ccc(F)cc1,-34.5% (active),-8.76%,-25.8%
CC(C)[C@@H]1COCc2cnnn2CCC[C@H](C)C(=O)N1,-1.36% (inactive),-1.01%,-0.347%
O=C(C[C@@H]1CC[C@@H]2[C@H](COC[C@H](O)CN2S(=O)(=O)c2ccc(F)cc2)O1)NCc1ccc(Cl)c(Cl)c1,-7.18% (inactive),-12.4%,5.22%
COc1cccc(C(=O)Nc2ccc3c(c2)C(=O)N(C)[C@H]2CC[C@@H](CC(=O)N[C@H](C)c4ccccc4)O[C@H]2CO3)c1,-1.13% (inactive),0.375%,-1.51%
COCC(=O)Nc1ccc2c(c1)C(=O)N(C)[C@@H]1CC[C@@H](CC(=O)NCCCN(C)C)O[C@@H]1CO2,-2.75% (inactive),-0.412%,-2.33%
O=C(CC(F)(F)F)N1C[C@H]2[C@@H](c3ccccc31)[C@H](CO)N2C(=O)Cc1cccnc1,2.67% (inactive),0.448%,2.22%
COc1ccccc1C#Cc1ccc([C@H]2[C@H](CO)N3CCCCN(C(=O)C4CCC4)C[C@@H]23)cc1,-36.1% (active),-8.62%,-27.4%

# — PubChem BioAssay AID1224904 (Broad Institute, 2016)
